Measurements reported in PubChem BioAssay (NCI).
This is part of a sample that, as a whole, favours compounds with a hit. Of some 83,000 tested, about 20% had one in any assay.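 48-hour exposure, single concentration, 96-well plates; percent growth endpoint where 0 means no net growth. Active: below 10.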 Unmarked numbers belong to inactive results. The source made the active and inactive calls.

The compounds below were run on MCF7 breast (assay: NCI-60 one-dose screen, 48 h (100 = growth as untreated, 0 = no growth, -100 = all killed)). Settings: 10 µM.
`O=C(c1ccccc1)N(C(=S)NCCc1ccc(Cl)cc1)c1ccccc1` gave a growth of 38.6%. With `O=C(Nc1ccc(F)cc1F)c1cc(Br)ccc1O` the growth was -1.09% (active). For `CC[C@]1(O)C[C@@H]2CN(CCc3c([nH]c4ccccc34)[C@@](C(=O)OC)(c3cc4c(cc3OC)N(C)[C@H]3[C@@](O)(C(=O)OC)[C@H](OC(=O)CCCBr)[C@]5(CC)C=CCN6CC[C@]43[C@@H]65)C2)C1`, the growth was 12.9%. For `O=c1oc2ccc(Cl)cc2c(=O)n1-c1ccc(F)cc1F`, the growth was 5.09% (active). `Fc1cccc(COc2ccc(Nc3ncnc4onc(-c5ccccc5)c34)cc2)c1` was tested, and the growth was 14%. With `O=C(Nc1ccc(F)cc1F)c1cc(Cl)ccc1O` the growth was 3.22% (active). For `O=C(CCc1nnc2sc(-c3ccc(Cl)cc3Cl)nn12)c1nc2ncccc2[nH]1`, the growth was 6.03% (active). `COc1ccc(C2=C(c3cccc(OC)c3)C(=O)c3ccc(C)nc3C2=O)cc1` was tested, and the growth was 23.7%. In the case of `COc1cc(/C=C2\Oc3cc(OCCCN4CCCC4)ccc3C2=O)cc(OC)c1`, the growth is reported as 4.85% (active). For `Nc1ccn(C2O[C@H](CO)[C@@H](O)[C@H]2O)c(=O)n1` (some centres not stated), the growth was 63.1%. `COc1cc2nc(-c3cnc(N(C)C)nc3)nc(NC3CCN(Cc4ccccc4)CC3)c2cc1OC` was tested, and the growth was -65.5% (active). In the case of `O=c1oc2ccc(I)cc2c(=O)n1-c1ccc(F)cc1F`, the growth is reported as 5.86% (active). Compound `C1=CC2(C=C1)OC21CCC2(C=CC3(C2)OC3C2CCCCC2)CC1` (configuration not stated) has a growth of 106%. `COc1ccc2[nH]c(O)c(N=NC(=O)c3oc4ccccc4c3C)c2c1` was tested, and the growth was 22.9%. Compound `CCOc1ccc(-c2nonc2NC(=O)c2cccc(C)c2)cc1OCC` has a growth of 60.3%. `Cc1cccc2c(=O)c3c(sc12)c(NCCN)nc1ccccc13` was tested, and the growth was -82.1% (active). For `COc1ccc(Cn2c(Br)c3c(c2Br)-c2nc(NC(=O)c4ccc(OC)cc4)sc2CC3)cc1`, the growth was 78.5%. For `O=C(Nc1ccc(Br)cc1F)c1cc(I)ccc1O`, the growth was 5.42% (active). In the case of `Cc1ccc2[nH]c(=O)cc(-n3nncc3Cn3c4ccccc4c4ccccc43)c2c1`, the growth is reported as 99.5%. In the case of `COc1ccc(-c2cn[nH]c2-c2ccc(OC)c(O)c2)cc1`, the growth is reported as 35.4%. For `O=C(CCc1nnc2sc(COc3ccccc3)nn12)c1nc2ncccc2[nH]1`, the growth was 94.5%. Work on `CCOC(=O)c1c2c(c(C)n1Cc1ccc(OC)cc1)-c1oncc1CC2` yielded a growth of 97.5%. Compound `Cc1nc(Nc2ccccn2)sc1C(=O)/C=C/c1ccc(Cl)cc1` has a growth of 17.6%.

These compounds were tested on HCT-116 colon in the same assay as above. Settings: 10 µM unless noted.
In the case of `O=c1oc2ccc(Cl)cc2c(=O)n1-c1ccc(Cl)cc1F`, the growth is reported as 2.58% (active). `O=C(CCc1nnc2sc(Cc3ccccc3Cl)nn12)c1nc2ncccc2[nH]1` showed a growth of 84%. With `O=c1oc2ccc(I)cc2c(=O)n1-c1ccc(I)cc1F` the growth was 2.66% (active). In the case of `O=C(NCc1ccccc1)C1CN(c2ccc(Cl)cc2)N(c2ccc(Cl)cc2)C1=O` (configuration not stated), the growth is reported as 83.8%. With `O=c1oc2ccc(-c3ccc(F)cc3F)cc2c(=O)n1-c1cccc(C(F)(F)F)c1` the growth was 8.28% (active). `Nc1nc(-c2cnccn2)nn1-c1nc2ccccc2s1` showed a growth of 93%. `O=C(c1ccccc1)N(C(=S)NCCc1ccc(Cl)cc1)c1ccc(Cl)cc1` gave a growth of 45.3%. `O=C(COc1cc(O)c2c(=O)cc(-c3ccccc3)oc2c1)Nc1ccccc1` gave a growth of 57.4%. `O=C(Nc1ccc(I)cc1F)c1cc(Cl)ccc1O` was tested, and the growth was -29.5% (active). `O=c1oc2ccc(F)cc2c(=O)n1-c1ccc(I)cc1F` was tested, and the growth was 7.36% (active). In the case of `O=C(Nc1ccc(I)cc1F)c1cc(Br)ccc1O`, the growth is reported as -8.63% (active). In the case of `CSc1nc2c(c(=O)[nH]1)N=C1c3ccccc3C(=O)C1C(c1ccc(F)cc1)N2` (configuration not stated), the growth is reported as 48.4%. `O=C(Nc1ccc(F)cc1F)c1cc(I)ccc1O` was tested, and the growth was 6.45% (active). For `O=C(Nc1ccc(Br)cc1F)c1cc(Cl)ccc1O`, the growth was -30.5% (active). `Cn1nc(C(C)(C)C)cc1NC(=O)Cc1ccc(/C=C2\C(=O)Nc3ccccc32)cc1` showed a growth of 33.6%. `CN(CCc1ccccc1)C(=S)N(C(=O)c1ccc([N+](=O)[O-])cc1)c1ccc(Cl)cc1` gave a growth of 67.3%. `O=C(c1ccccc1)N(C(=S)NCCc1ccc(Cl)cc1)c1ccccc1` was tested, and the growth was 62.2%. For `O=C(Nc1ccc(F)cc1F)c1cc(Br)ccc1O`, the growth was 1.66% (active). For `CC[C@]1(O)C[C@@H]2CN(CCc3c([nH]c4ccccc34)[C@@](C(=O)OC)(c3cc4c(cc3OC)N(C)[C@H]3[C@@](O)(C(=O)OC)[C@H](OC(=O)CCCBr)[C@]5(CC)C=CCN6CC[C@]43[C@@H]65)C2)C1`, the growth was 5.16% (active). In the case of `O=c1oc2ccc(Cl)cc2c(=O)n1-c1ccc(F)cc1F`, the growth is reported as 7.6% (active). In the case of `Fc1cccc(COc2ccc(Nc3ncnc4onc(-c5ccccc5)c34)cc2)c1`, the growth is reported as 8.15% (active). In the case of `O=C(Nc1ccc(F)cc1F)c1cc(Cl)ccc1O`, the growth is reported as 8.39% (active). For `O=C(CCc1nnc2sc(-c3ccc(Cl)cc3Cl)nn12)c1nc2ncccc2[nH]1`, the growth was -73.6% (active). Work on `COc1ccc(C2=C(c3cccc(OC)c3)C(=O)c3ccc(C)nc3C2=O)cc1` yielded a growth of 11.2%. With `COc1cc(/C=C2\Oc3cc(OCCCN4CCCC4)ccc3C2=O)cc(OC)c1` the growth was -67.3% (active). `Nc1ccn(C2O[C@H](CO)[C@@H](O)[C@H]2O)c(=O)n1` (some centres not stated) showed a growth of 64.4%. In the case of `COc1cc2nc(-c3cnc(N(C)C)nc3)nc(NC3CCN(Cc4ccccc4)CC3)c2cc1OC`, the growth is reported as -80.6% (active). `O=c1oc2ccc(I)cc2c(=O)n1-c1ccc(F)cc1F` was tested, and the growth was 6.72% (active). `C1=CC2(C=C1)OC21CCC2(C=CC3(C2)OC3C2CCCCC2)CC1` (configuration not stated) gave a growth of 101%. For `COc1ccc2[nH]c(O)c(N=NC(=O)c3oc4ccccc4c3C)c2c1`, the growth was -28.6% (active). With `CCOc1ccc(-c2nonc2NC(=O)c2cccc(C)c2)cc1OCC` the growth was 47.2%. `Cc1cccc2c(=O)c3c(sc12)c(NCCN)nc1ccccc13` was tested, and the growth was -93.9% (active). In the case of `COc1ccc(Cn2c(Br)c3c(c2Br)-c2nc(NC(=O)c4ccc(OC)cc4)sc2CC3)cc1`, the growth is reported as 75.9%. `O=C(Nc1ccc(Br)cc1F)c1cc(I)ccc1O` was tested, and the growth was 5.43% (active). `Cc1ccc2[nH]c(=O)cc(-n3nncc3Cn3c4ccccc4c4ccccc43)c2c1` gave a growth of 97.8%. Compound `COc1ccc(-c2cn[nH]c2-c2ccc(OC)c(O)c2)cc1` has a growth of 61.4%. `O=C(CCc1nnc2sc(COc3ccccc3)nn12)c1nc2ncccc2[nH]1` showed a growth of 91.3%. Work on `CCOC(=O)c1c2c(c(C)n1Cc1ccc(OC)cc1)-c1oncc1CC2` yielded a growth of 80.2%. For `Cc1nc(Nc2ccccn2)sc1C(=O)/C=C/c1ccc(Cl)cc1`, the growth was 14.3%.
